# From PubChem BioAssay AID686978 (National Center for Advancing Translational Sciences (NCATS), 2013)
# The whole screen tested about 420,000 compounds, of which about 64,000 (15%) were called active. Another 27% or so got no clear call; they are omitted. Not all results are given here. A number with no mark means an inactive call. The call rests on the fitted dose curve; in most records, active means well fitted inhibition curve with a large enough effect; inconclusive means small, poorly fitted or top-dose-only effect; inactive means flat fitted curve, though single readings scatter.
# Assay: qHTS for Inhibitors of human tyrosyl-DNA phosphodiesterase 1 (TDP1): qHTS in cells in absence of CPT; further: nearly all actives have a fitted effect of over 55% in size
# Conditions: DT40 Tdp1-/- hTDP1 cells, no CPT, ATP luminescence, 48 h; activity change, negative = growth inhibition: at 46.2 µM (top of the series)
# Procedure, shortened: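 Luminescent ATP content (CellTiter-Glo) served as the growth readout. Knockout chicken DT40 cells expressing human TDP1 were exposed to compounds without camptothecin for a minimum 48 hr at 37 °C.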
# On the % scale 0 is the no-effect control and ±100 the full control effect; potency means the concentration at half of the fitted maximal effect.
SMILES,"activity change, negative = growth inhibition [%]",Potency
Cc1cccc(N(C(=O)c2csnn2)C(C(=O)NCc2ccccc2)c2ccncc2)c1 (stereo not drawn),-21.1,
Cc1cccc(CC(=O)Nc2c3c(nn2-c2cccc(Cl)c2)CS(=O)C3)c1 (stereo not drawn),-0.756,
CC(=NNC(N)=O)C1CC2CCC1CC2 (stereo not drawn),-5.2,
COc1ccc(NC(=O)CC2C(=O)NC3CCCCC3N2C(=O)c2ccc(F)cc2)cc1 (stereo not drawn),-19.5,
CCn1cc(CN2CCC(n3nccc3NC(=O)CCCc3ccccc3)CC2)c(C)n1,6.6,
CC(=O)N1CCN(S(=O)(=O)c2ccc(C)c([N+](=O)[O-])c2)C1C(C)C (stereo not drawn),-4.36,
Fc1cc(Br)ccc1NC(=S)Nc1cccnc1,-4.8,
CCOC(=O)N1CCN(S(=O)(=O)c2ccc3c(c2)C(C)C(=O)N3)CC1 (stereo not drawn),0.632,
CCCCNCc1ccc(SC)cc1,-13.6,
CCc1ccc(NC(=O)c2cc(S(=O)(=O)N3CCCC(C)C3)cn2C)cc1 (stereo not drawn),-0.723,
O=C1C(Cc2ccc(O)cc2)NC(=S)N1Cc1ccccc1 (stereo not drawn),,inactive
CCCCCN(C(=O)CCC(=O)OCC(=O)NC1CCC(C)CC1)c1c(N)n(CCCC)c(=O)[nH]c1=O (stereo not drawn),-10.5,
O=C(CSCc1ccccc1)Nc1ccccc1,-7.06,
Cc1noc(COc2ccccc2OCc2onc(C)c2Cl)c1Cl,-14.2,
CCCC(=O)Nc1nnc(-c2ccccc2)o1,-12.9,
CC(=O)N1CCN(c2cccc(C)c2C)CC1,-2.67,
Cc1cccc(OP(=O)(Nc2c(C)n(C)n(-c3ccccc3)c2=O)Oc2cccc(C)c2)c1,-7.24,
CC1(C)Oc2ccc(C(=O)N3CCOCC3)cc2N(CC(=O)Nc2ccccc2)C1=O,-9.51,
COc1ccc(NC(=O)c2cnc(Nc3ccc(C)c(Cl)c3)c3ccccc23)cc1OC,10.1,
Cc1ccccc1C(=O)Nc1ccc(N2CCCCCC2)cc1,,9.2 µM (active)
Cc1cccc(NC(=O)COC(=O)CCc2ccccc2)c1C,-0.618,
CC(=O)N1CC2(C)CN(C(C)=O)CC(C)(C1)C2=O,24.2,
CCCC/S(C)=N/S(=O)(=O)c1ccc(C)cc1 (stereo not drawn),-0.693,

SMILES,"activity change, negative = growth inhibition [%]",Potency
COc1ccc2[nH]c(=O)c(CN(Cc3cccnc3)S(=O)(=O)c3ccccc3F)cc2c1,,18.4 µM (active)
CCC1C(=O)NCCN1C(=O)c1ccc2nc(Cc3ccc(OC)cc3)oc2c1 (stereo not drawn),10.5,
CC(C)C(=O)NC(=S)Nc1ccccc1F,-0.205,
O=C(NCC(=O)N1CCCC(C(F)(F)F)C1)c1ccccc1F (stereo not drawn),-11.8,
CC1CC(C)CN(CCCNC(=O)Cn2ncc3c([nH]c4ccccc43)c2=O)C1 (stereo not drawn),-5.59,
O=C(CSc1nc(Nc2ccccc2)nc(N2CCOCC2)n1)Nc1cc(Cl)ccc1O,,29.1 µM (active)
COc1ccc(NC(=O)N2CC3(CCN(C(=O)c4cccn4C)CC3)C2)cc1,-17.9,
C/C(=N\c1nc2ccccc2n1C)c1cc(Cl)ccc1O,-18.9,
COc1ccc(/C=N/NC(=O)c2ccccc2)cc1OS(=O)(=O)c1ccccc1,,13 µM (active)
Cc1ccc(S(=O)(=O)N2CCOCC2)cc1NC(=O)c1ccncc1,-13.4,
COc1ccccc1C1/C(=C(/O)c2ccc(OC(C)C)cc2)C(=O)C(=O)N1c1cc(C)on1 (stereo not drawn),-14.2,
Cc1ccccc1C(=O)O,-0.573,
NC(=O)C1=C[C@H](c2csc3ccccc23)C[C@H](OCc2ccc(CO)cc2)O1,,20.6 µM (active)
Cc1ccc(NC(=O)c2cccc(N(C)C)c2)cc1NC(=O)c1ccc(O)cc1,-28.1,
Cc1cccc(NC(=S)NC(=O)c2ccc(Br)o2)c1,-27.5,
CC1CCCCC1NC(=O)CCS(=O)(=O)c1cccc2nonc12 (stereo not drawn),-13.7,
CCOC(=O)c1c(S(=O)(=O)N2CCCC(C(=O)NCc3ccc(F)cc3)C2)c(C)n(CC)c1C (stereo not drawn),-20.8,
O=C(O)CCCCCCCCCC[n+]1ccccc1,23,
COC(=O)C1=C(c2ccccc2)c2ccccc2S(=O)(=O)N1CC(=O)Nc1ccccc1C(F)(F)F,-26.4,
COc1ccccc1OCCNCC(O)COc1cccc2[nH]c3ccccc3c12 (stereo not drawn),,16.4 µM (active)
COc1cc(OC)c(-n2c(C)cc(C=O)c2C)cc1Cl,-14.2,
COc1ccc(C)cc1NC(=O)NCCCCc1ccccc1,12.6,
Cc1cc(C)c(C)c(S(=O)(=O)N[C@@H](C)C(=O)OC(C)C(=O)NC(N)=O)c1C (stereo partly drawn),4.64,

SMILES,"activity change, negative = growth inhibition [%]",Potency
CC1CN(S(=O)(=O)c2ccc(C(=O)NN3CCN(C)CC3)cc2)CC(C)O1 (stereo not drawn),4.66,
CCOc1ccc(Nc2ncnc3scc(-c4ccc(OC)cc4)c23)cc1,,18.4 µM (active)
CCOc1c(CNCc2ccc(C(=O)O)cc2)cccc1OC,-12.9,
CCOc1ccc(C(=O)NC(=S)Nc2ccc(N3CCOCC3)c(Cl)c2)cc1[N+](=O)[O-],,8.2 µM (active)
CC(C)(C)OC(=O)N1CCN(C(=O)c2[nH]c(C(F)(F)F)nc2-c2ccccc2)CC1,-12.2,
CC(NC(=O)c1ccco1)C(=O)Nc1nc(-c2ccccn2)cs1 (stereo not drawn),,5.8 µM (active)
CC12C(=O)N(c3ccccc3)C(=O)C1C(c1ccccc1)N1CCCN12 (stereo not drawn),-2.82,
CN(C)C1=NC[C@H](Cc2ccccc2)N1CCc1ccc(F)cc1,-29.6,
Cc1cc(NC(=O)CSc2ncc(C(F)(F)F)cc2Cl)no1,-18.9,
Cc1ccccc1CNC(=O)CCCn1nc(C)c2sc3ccccc3c2c1=O,,20.6 µM (active)
Cc1cccc([C@@H]2[C@@H]3C(=O)N(Cc4ccccc4)C(=O)[C@@H]3[C@]3(Cc4ccc(Cl)cc4)C(=O)N(c4cccc(Cl)c4)C(=O)N23)c1,-6.02,
C/C=C/C(=O)Nc1nnc(C(C)C)s1,-22.6,
COc1ccc([N+](=O)[O-])cc1NCC(=O)c1ccc(C)cc1,-24.8,
Cc1ccc(NC(=O)C(=O)NCc2ccco2)c(C)c1,-25.9,
Cc1snc(SCc2c(F)cccc2Cl)c1C#N,-25.5,
CC(Sc1nncs1)C(=O)NCc1ccc2c(c1)OCO2 (stereo not drawn),-15.6,
O=C(NCc1ccco1)c1cccc(-c2ccc3nncn3c2)c1,-12.4,
O=C(CCN1CCCO1)N1CCCC(N2CCN(c3cccc(C(F)(F)F)c3)CC2)C1 (stereo not drawn),1.53,
COC(C(=O)NCc1ccccc1C)c1ccccc1 (stereo not drawn),7.88,
COC(=O)Cn1cc(/C=C/[N+](=O)[O-])c2ccccc21,,14.6 µM (active)
COC(=O)N1CN(C(=O)OC)CN(C(=O)OC)C1,-2.09,
COc1ccc(C(C(=O)NC2CCCCC2)N(C(=O)CCl)c2ccccc2Cl)cc1 (stereo not drawn),,14.6 µM (active)
